From PubChem BioAssay (EPA / NIEHS)
Records with an inconclusive call do not appear. Active and inactive are the calls of the source. The calls were made as follows: active = hit-call score of the fitted dose curve at least 0.9, where 1 is the maximum; inconclusive = response in the unintended direction; inactive = score below 0.9.

target: human CYP1A1, CYP1A1 (gene 1543) (UniProt P04798); assay: NVS_ADME_hCYP1A1: NovaScreen (NVS) CYP450-related Enzyme Activity (ADME) Assay for human CYP1A1 (AID 2283100)
Procedure: NVS_ADME_hCYP1A1 is a biochemical, single-readout assay that uses extracted gene-proteins in a cell-free assay. Measurements were taken 1 hour after chemical dosing in a 96-well plate.NVS_ADME_hCYP1A1 is one of one assay component(s) measured or calculated from the NVS_ADME_hCYP1A1 assay. It is designed to make measurements of enzyme activity, a form of enzyme reporter, as detected with fluorescence intensity signals by Fluorescence technology.Data from the assay component NVS_ADME_hCYP1A1 was analyzed into 1 assay endpoint. This assay endpoint, NVS_ADME_hCYP1A1, was analyzed in the positive analysis fitting direction relative to Acetonitrile as the negative control and baseline of activity. Using a type of enzyme reporter, loss-of-signal activity can be used to understand changes in the enzymatic activity as they relate to the gene CYP1A1. Furthermore, this assay endpoint can be referred to as a primary readout, because this assay has produced multiple assay endpoints where this one serves a enzymatic activity function. To generalize the intended target to other relatable targets, this assay endpoint is annotated to the cyp intended target family, where the subfamily is xenobiotic metabolism.
Binding assays used specific radioligands (tritiated, iodinated) with non-radioactive competitive displacement ligands in agonist or antagonist protocols (as indicated) and various reference compounds and inhibitors to titrate specific binding to receptors and transporters. Most enzyme assays (CYPs, kinases, phosphatases, proteases, HDACs) used recombinant protein and specific substrates (fluorescence mostly, some colorimetric and radioactive) and inhibitors, followed by a biochemical separation of substrate and product. All assays for the biochemical HTS were initially run in duplicate at a single concentration (10 uM for CYP450 assays and 25 uM for all others). Assay-chemical combinations meeting a pre-defined threshold (e.g., 30% inhibition and other criteria defined below) were then run in singleton concentration-response format with maximum concentration of 20 uM for CYPs and 50 uM for all others. Each assay was run with positive and negative controls, and concurrent controls on every plate. The follow-up (secondary) screen tested active chemical-pairs in concentration series, as well as a few additional assays not tested in the primary screen, some selected negative inactives, and several cases re-run in the concentration series for confirmatory purposes.

Chain of human CYP1A1, CYP1A1 (gene 1543) (P04798 whole entry, looked up): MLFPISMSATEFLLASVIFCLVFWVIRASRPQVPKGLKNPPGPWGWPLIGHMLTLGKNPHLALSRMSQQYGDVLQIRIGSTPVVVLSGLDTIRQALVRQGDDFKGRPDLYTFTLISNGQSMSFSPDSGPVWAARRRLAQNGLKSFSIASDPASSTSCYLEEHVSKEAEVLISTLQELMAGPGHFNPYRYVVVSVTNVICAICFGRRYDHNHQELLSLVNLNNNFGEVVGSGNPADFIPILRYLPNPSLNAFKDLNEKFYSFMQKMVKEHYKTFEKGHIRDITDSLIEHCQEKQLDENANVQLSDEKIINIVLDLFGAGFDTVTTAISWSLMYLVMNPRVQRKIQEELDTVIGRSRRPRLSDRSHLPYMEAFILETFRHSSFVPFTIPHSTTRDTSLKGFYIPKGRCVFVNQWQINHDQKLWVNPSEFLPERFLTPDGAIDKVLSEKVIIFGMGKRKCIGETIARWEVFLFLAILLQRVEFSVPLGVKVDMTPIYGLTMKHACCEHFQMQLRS

| SMILES | outcome | AC50 |
| --- | --- | --- |
| COc1ccc2cc(S(=O)(=O)N[C@H](CC(=O)N[C@H](Cc3ccc(CN4[C@H](C)CCC[C@@H]4C)cc3)C(=O)N(C)C(C)C)c3ccc4c(c3)OCO4)ccc2c1 | inactive |  |
| O=C1c2ccccc2C(=O)N1CCc1noc(-c2ccc(CN3CCCCCC3)s2)n1 |  | 4.62 µM (active) |
| Cc1oc2c(NC(=O)c3c(Cl)cccc3Cl)cccc2c1C(C)(C)O |  | 2.39 µM (active) |
| Clc1ccccc1C(c1ccccc1)(c1ccccc1)n1ccnc1 |  | 2.68 µM (active) |
| Clc1cc(Cl)c2c(c1)N=C1CCCCCN1C2 |  | 0.764 µM (active) |
| CN(C[C@@H](CC[N+]12CCC(C3CCCCC3)(CC1)CC2)c1ccc(Cl)c(Cl)c1)C(=O)c1cc(C(F)(F)F)cc(C(F)(F)F)c1 |  | 14.8 µM (active) |
| O=c1[nH]sc2ccccc12 |  | 5.11 µM (active) |
| CN(C)c1ccc(C(=C2C=CC(=[N+](C)C)C=C2)c2ccc(N(C)C)cc2)cc1 |  | 2.02 µM (active) |
| NCc1cccc(C2CCN(C(=O)c3ccc(C#Cc4ccccc4F)o3)CC2)c1 |  | 7.2 µM (active) |
| CCN(Cc1cccnc1)C(=O)c1cccc(Cl)c1[C@]1(C)C(=O)N(Cc2ccc(OC)cc2OC)c2ccc(Cl)cc21 | inactive |  |
